# From ChEMBL document CHEMBL1961873, “Compounds: GSK PKIS; Assays: Nanosyn kinase panel” (2012)
# What was measured:
# [1] = molecular target: High affinity nerve growth factor receptor (Homo sapiens) (UniProt P04629); conditions: at 1 µM;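 note: each value is the mean percent inhibition of TRKA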
# [2] = molecular target: BDNF/NT-3 growth factors receptor (Homo sapiens) (UniProt Q16620); conditions: at 0.1 µM
# [3] = molecular target: BDNF/NT-3 growth factors receptor (Homo sapiens) (UniProt Q16620); conditions: at 1 µM
# [4] = molecular target: NT-3 growth factor receptor (Homo sapiens) (UniProt Q16288); conditions: at 0.1 µM
# [5] = molecular target: NT-3 growth factor receptor (Homo sapiens) (UniProt Q16288); conditions: at 1 µM
# [6] = molecular target: T1, Tyrosine-protein kinase TXK (Homo sapiens) (UniProt P42681); conditions: at 0.1 µM
# T1 sequence (whole entry): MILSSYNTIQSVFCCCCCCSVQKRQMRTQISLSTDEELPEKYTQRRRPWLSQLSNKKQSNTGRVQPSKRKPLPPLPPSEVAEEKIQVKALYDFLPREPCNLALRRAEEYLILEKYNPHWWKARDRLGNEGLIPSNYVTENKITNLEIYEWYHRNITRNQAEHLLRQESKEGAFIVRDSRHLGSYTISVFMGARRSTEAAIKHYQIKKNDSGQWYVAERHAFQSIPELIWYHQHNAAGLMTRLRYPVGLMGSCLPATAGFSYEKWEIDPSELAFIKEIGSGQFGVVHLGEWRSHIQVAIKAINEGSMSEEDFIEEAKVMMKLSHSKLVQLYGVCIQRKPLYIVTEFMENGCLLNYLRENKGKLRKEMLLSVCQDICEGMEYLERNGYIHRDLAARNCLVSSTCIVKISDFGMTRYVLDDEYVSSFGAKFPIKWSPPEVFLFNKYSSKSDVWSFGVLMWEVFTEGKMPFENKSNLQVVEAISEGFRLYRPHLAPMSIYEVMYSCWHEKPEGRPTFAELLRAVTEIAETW
# [7] = molecular target: T1, Tyrosine-protein kinase TXK (Homo sapiens); conditions: at 1 µM
# [8] = molecular target: Non-receptor tyrosine-protein kinase TYK2 (Homo sapiens) (UniProt P29597); conditions: at 0.1 µM;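 note: each value is a mean of the inhibition readings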
# [9] = molecular target: T2, Dual specificity protein kinase TTK (Homo sapiens) (UniProt P33981); conditions: at 1 µM;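 note: reported figures are mean TTK inhibition at 1 µM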
# T2 sequence (whole entry): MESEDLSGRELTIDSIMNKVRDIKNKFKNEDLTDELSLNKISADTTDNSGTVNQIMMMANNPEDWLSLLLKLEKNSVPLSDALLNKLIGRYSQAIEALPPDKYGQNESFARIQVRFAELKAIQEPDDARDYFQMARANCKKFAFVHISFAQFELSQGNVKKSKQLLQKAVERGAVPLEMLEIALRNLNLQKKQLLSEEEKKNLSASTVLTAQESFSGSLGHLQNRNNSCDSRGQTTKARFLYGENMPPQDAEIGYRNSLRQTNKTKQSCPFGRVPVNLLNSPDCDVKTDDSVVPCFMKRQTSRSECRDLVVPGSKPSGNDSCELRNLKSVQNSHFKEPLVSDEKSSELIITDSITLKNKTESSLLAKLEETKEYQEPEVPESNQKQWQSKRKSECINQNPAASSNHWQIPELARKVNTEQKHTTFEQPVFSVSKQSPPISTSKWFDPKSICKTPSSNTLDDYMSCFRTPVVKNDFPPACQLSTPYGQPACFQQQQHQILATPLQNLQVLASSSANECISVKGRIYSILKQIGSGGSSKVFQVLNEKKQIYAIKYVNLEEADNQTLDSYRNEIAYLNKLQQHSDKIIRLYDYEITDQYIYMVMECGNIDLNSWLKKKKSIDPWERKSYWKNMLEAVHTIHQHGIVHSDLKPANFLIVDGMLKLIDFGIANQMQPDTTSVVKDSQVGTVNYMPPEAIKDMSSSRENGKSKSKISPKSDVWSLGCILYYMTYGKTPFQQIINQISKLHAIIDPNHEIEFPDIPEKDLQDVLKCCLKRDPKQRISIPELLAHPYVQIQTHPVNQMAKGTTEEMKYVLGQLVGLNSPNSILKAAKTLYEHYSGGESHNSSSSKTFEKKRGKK
# [10] = molecular target: T3, Aurora kinase A (Homo sapiens) (UniProt O14965); conditions: at 0.1 µM;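 note: each reported value is a mean percent inhibition of Aurora-A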
# T3 sequence (whole entry): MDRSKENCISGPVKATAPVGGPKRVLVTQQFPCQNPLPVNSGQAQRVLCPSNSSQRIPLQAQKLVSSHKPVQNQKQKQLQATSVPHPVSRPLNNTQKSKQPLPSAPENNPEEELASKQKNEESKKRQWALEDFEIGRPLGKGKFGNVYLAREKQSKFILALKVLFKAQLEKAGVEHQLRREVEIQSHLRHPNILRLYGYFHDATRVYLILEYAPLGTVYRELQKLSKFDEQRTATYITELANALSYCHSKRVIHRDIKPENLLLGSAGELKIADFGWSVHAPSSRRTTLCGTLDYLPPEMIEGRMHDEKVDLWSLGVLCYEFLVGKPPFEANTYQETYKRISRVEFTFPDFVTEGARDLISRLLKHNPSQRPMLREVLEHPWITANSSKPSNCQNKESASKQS
# Sequence of High affinity nerve growth factor receptor (Homo sapiens) (P04629 33-796 limits assumed): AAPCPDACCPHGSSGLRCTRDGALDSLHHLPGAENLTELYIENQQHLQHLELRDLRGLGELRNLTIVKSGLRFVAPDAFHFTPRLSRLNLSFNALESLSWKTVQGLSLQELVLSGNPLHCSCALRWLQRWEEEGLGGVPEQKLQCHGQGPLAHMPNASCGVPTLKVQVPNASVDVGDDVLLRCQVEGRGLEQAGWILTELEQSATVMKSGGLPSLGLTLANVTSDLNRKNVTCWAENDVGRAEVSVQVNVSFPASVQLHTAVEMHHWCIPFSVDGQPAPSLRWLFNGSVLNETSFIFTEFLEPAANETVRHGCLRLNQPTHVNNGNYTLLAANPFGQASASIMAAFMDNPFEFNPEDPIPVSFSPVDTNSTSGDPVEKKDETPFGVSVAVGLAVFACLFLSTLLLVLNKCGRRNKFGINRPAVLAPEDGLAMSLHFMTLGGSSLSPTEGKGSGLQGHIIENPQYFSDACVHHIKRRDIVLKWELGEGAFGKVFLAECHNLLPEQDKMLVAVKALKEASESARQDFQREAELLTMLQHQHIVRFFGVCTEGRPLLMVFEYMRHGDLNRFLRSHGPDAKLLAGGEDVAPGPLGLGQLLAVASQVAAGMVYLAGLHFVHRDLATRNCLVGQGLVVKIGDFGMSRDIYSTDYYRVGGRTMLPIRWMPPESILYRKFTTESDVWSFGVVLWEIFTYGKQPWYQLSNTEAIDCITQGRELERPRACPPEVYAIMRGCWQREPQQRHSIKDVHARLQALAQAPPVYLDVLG
# Sequence of NT-3 growth factor receptor (Homo sapiens) (Q16288 32-839 limits assumed): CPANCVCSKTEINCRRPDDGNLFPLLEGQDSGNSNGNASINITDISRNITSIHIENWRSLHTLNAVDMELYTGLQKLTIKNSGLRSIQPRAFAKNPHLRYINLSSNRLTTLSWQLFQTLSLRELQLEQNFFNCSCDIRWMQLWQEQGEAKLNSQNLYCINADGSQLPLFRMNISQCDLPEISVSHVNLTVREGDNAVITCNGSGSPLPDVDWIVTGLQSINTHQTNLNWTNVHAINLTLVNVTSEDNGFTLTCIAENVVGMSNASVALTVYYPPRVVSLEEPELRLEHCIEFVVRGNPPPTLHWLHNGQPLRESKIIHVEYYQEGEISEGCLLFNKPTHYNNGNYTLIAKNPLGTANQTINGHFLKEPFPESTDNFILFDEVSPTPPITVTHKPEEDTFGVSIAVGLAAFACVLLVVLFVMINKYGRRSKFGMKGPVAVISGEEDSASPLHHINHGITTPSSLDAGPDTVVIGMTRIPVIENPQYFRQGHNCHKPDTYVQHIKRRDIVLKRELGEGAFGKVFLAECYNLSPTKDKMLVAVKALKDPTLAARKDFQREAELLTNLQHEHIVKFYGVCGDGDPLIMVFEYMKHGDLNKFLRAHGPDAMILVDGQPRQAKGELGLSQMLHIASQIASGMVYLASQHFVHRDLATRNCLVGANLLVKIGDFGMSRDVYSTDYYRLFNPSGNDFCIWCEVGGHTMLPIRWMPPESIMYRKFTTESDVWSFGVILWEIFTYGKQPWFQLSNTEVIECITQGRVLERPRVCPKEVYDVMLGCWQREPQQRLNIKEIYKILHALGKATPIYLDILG
# Sequence of Non-receptor tyrosine-protein kinase TYK2 (Homo sapiens) (P29597 whole entry): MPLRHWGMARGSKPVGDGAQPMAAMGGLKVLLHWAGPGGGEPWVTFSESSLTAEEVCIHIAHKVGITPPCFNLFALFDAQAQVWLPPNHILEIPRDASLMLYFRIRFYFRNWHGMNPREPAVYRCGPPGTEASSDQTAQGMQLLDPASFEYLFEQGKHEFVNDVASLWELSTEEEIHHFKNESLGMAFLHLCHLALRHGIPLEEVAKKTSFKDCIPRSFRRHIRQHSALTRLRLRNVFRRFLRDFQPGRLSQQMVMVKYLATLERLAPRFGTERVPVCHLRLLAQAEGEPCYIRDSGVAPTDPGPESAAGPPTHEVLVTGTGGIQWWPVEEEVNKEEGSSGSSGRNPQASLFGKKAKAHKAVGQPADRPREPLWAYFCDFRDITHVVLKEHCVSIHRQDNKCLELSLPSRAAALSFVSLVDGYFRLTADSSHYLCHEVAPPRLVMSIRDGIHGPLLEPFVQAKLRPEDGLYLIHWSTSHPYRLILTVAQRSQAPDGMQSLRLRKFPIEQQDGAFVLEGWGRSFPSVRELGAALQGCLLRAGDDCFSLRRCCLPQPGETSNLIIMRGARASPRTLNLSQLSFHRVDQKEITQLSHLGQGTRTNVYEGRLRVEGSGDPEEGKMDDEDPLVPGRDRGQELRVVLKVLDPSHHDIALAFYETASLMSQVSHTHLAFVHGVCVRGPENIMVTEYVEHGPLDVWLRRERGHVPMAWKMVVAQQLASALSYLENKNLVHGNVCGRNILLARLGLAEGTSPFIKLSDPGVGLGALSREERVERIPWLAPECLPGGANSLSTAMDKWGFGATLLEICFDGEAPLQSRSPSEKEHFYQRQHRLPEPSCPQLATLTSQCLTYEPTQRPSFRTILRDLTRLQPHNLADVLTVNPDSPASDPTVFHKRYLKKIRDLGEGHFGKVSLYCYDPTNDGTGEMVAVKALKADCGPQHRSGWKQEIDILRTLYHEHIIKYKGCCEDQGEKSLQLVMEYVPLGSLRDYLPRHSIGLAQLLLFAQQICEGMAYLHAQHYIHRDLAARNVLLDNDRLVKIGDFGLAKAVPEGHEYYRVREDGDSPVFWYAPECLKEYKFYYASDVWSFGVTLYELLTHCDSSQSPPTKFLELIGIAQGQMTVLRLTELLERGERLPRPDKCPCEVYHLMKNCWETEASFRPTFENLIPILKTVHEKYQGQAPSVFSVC
# Sequence of BDNF/NT-3 growth factors receptor (Homo sapiens) (Q16620 32-822 limits assumed): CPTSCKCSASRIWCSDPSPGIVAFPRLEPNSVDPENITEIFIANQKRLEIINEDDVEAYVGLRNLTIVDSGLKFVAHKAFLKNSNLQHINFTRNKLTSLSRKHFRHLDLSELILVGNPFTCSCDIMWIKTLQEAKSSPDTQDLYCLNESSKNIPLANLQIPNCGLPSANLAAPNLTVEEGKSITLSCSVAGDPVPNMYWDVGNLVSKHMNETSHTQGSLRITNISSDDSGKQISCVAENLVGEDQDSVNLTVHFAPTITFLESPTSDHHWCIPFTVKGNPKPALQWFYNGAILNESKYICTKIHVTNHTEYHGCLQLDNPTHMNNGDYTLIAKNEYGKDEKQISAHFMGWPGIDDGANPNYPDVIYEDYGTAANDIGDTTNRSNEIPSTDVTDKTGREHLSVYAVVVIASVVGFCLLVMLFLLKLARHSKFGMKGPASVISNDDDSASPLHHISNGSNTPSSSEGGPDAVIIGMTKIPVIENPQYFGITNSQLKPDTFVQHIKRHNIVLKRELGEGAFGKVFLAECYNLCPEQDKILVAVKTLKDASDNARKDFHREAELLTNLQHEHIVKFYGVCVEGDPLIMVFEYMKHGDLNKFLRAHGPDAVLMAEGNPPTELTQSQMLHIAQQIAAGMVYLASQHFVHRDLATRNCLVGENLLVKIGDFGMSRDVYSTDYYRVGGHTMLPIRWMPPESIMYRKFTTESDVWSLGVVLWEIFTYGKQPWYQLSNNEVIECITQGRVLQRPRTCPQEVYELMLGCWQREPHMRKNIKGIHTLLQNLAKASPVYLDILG
Compound,inhibition [1] [%],inhibition [2] [%],inhibition [3] [%],inhibition [4] [%],inhibition [5] [%],inhibition [6] [%],inhibition [7] [%],inhibition [8] [%],inhibition [9] [%],inhibition [10] [%]
Cc1nnc(-c2ccc(C)c(-c3ccc(C(=O)Nc4cccc(C#N)c4)cc3)c2)o1,-1.21,1.33,3.51,-0.42,3.49,3.37,4.78,-1.14,6.46,0.8
COc1ccc(-c2nn3ncccc3c2-c2ccnc(Nc3ccc(Cl)c(C(F)(F)F)c3)n2)cc1,-1.35,-0.25,2.61,-0.42,2.6,3.13,3.03,-2.93,5,1.01
NC(=O)c1ccc(-c2nc(-c3ccccn3)c(-c3ccc4c(c3)OCO4)[nH]2)cc1,3.43,1.54,0.41,0.44,1.77,2.18,3.28,-4.13,3.14,1.85
CN(C)c1cc2c(Nc3ccc4nc(Cc5ccccc5)[nH]c4c3)ncnc2cn1,3.31,3.89,2.87,3.93,4.24,8.4,13.7,-8.04,32.2,3.28
Nc1ncnc2occ(-c3ccc(NC(=O)Nc4cc(C(F)(F)F)cc(C(F)(F)F)c4)cc3)c12,94.1,42.3,86.4,39,87.4,1.73,4.45,-8.39,3.75,2.66
CN1CCC(C(=O)Nc2n[nH]c3nnc(-c4ccccc4)cc23)CC1,1.65,2.71,5.68,2.52,6.56,2.62,4.13,-3.53,15,3.39
CS(=O)(=O)Nc1ccc(N/C=C2\C(=O)Nc3ccccc32)cc1,46.7,11.2,58.6,14.1,57,-1.93,1.85,3.51,18.9,7.34
Nc1nc(-c2ccc3c(c2)C(=Cc2cc(Br)c(O)c(Br)c2)C(=O)N3)cs1,2.45,1.16,9.18,2.62,16.6,-0.27,0.27,1.72,-0.27,-1.16
COc1cc2c(cc1Nc1nc(N3CCc4ccccc43)c3cc[nH]c3n1)N(C(=O)CN(C)C)CC2,3.52,-0.87,2.75,-1.19,5.17,4.42,7.54,-1.57,25.1,1.58
COc1ccc(-c2ccncc2)cc1C(N)=O,6.42,3.52,3.6,4.78,4.79,4.98,5.36,-2.48,8.41,2.92
COc1cc2ncn(-c3cc(O[C@H](C)c4ccccc4Cl)c(C(N)=O)s3)c2cc1OC,12.4,8.25,43.3,16.1,62.6,5.04,15.8,-0.55,13.2,2.7
COc1ccc(-c2coc3ncnc(N)c23)cc1,2.06,2.05,1.62,2.53,2.68,2.99,6.19,-3.01,11.5,3.09
O=C1NC(=O)C(c2cccc(Cl)c2)=C1Nc1ccc(O)c(Cl)c1,2.57,-0.13,0.31,-0.33,1.68,2.35,3.52,3.26,4.84,2.24
CC1=C(C(=O)Nc2ccc3[nH]ncc3c2)C(c2ccc(Cl)c(Cl)c2)CC(=O)N1 (stereo not given),0.57,1.67,-0.28,2.34,1.92,1.64,0.6,0.3,7.89,9.43
NS(=O)(=O)c1cccc(-c2ccc3c(NC(=O)C4CC4)n[nH]c3c2)c1,1.21,0.07,2.04,0.11,3.65,-2.48,-2.41,0.42,2.12,-1.3
COc1cccc(-n2ncc3c(N/N=C/c4cccc(F)c4)ncnc32)c1,3.57,2.75,6.27,2.97,7.58,-0.86,1.52,-0.2,10.5,-2.23
[O-][S+]1CCN(Cc2ccc(-c3ccc4ncnc(Nc5ccc(OCc6ccccc6)c(F)c5)c4c3)o2)CC1,1.44,1.84,1.51,0.84,2.26,2.49,3.34,-3.81,12.9,2.01
